84 sequences from paper PMC10668032, “Altered binding affinity of SIX1-Q177R correlates with enhanced WNT5A and WNT pathway effector expression in Wilms tumor” can be followed below.

The full ranking holds about 33,000 sequences; the median of “e-score” is about -0.053, and the highest 2% start at about 0.38. The sample as a whole holds a higher share of the highest values than the screen did.

This assay addresses T1, SIX1 homeodomain (reference allele) (human, UniProt Q15475 108-198).
T1 sequence: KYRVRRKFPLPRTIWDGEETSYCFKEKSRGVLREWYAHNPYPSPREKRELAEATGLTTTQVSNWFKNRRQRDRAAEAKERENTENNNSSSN
Kind of assay: universal protein binding microarray; Universal all-10-mer PBM (8x60K, AMADID 030236), 300 nM GST-tagged protein, Alexa Fluor 488 anti-GST; buffer, salt, pH and temperature not stated (as in Berger); high values mean tight binding. The conditions noted are these: protein: ivt; tags: N-terminal GST; dsDNA, one strand shown. The gist of the method: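 GST-tagged homeodomains were made by in vitro transcription/translation and quantified by anti-GST western blot against a recombinant GST standard curve. They were applied in duplicate at 300 nM final concentration to universal 'all 10-mer' protein binding microarrays (8×60K format). Binding was quantified as 8-mer E-scores with the Universal PBM Analysis Suite.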
Regarding CCTATCTA, the binding signal was determined as 0.178 ± 0.0299 E-score. Under CTGATCTC stands 0.312 ± 0.016 E-score; under AAGAATAC, 0.214 ± 0.0706 E-score. As for GCAGTATA, the binding signal was found to be 0.205 ± 0.0152 E-score. Under CCCGATCC stands 0.366 ± 0.0566 E-score; under CGTATTCA, 0.265 ± 0.0108 E-score. As for CTATCGCA, the binding signal was 0.186 ± 0.0165 E-score. Under ATGATAGG stands 0.387 ± 0.0153 E-score; under AGGCGGAT, 0.346 ± 0.0312 E-score; under CAAGTATC, 0.378 ± 0.0659 E-score. As for CCCAGATA, the figure is 0.302 ± 0.0141 E-score; as for AGATATAT, 0.337 ± 0.0754 E-score; as for CAATCCGC, 0.29 ± 0.0084 E-score. Consider AACACCGA, for which the binding signal turned out to be 0.228 ± 0.0289 E-score. As for GTGTAGTA, the figure is 0.185 ± 0.0109 E-score; as for ATACCCAC, 0.392 E-score; as for GAGGTATA, 0.365 ± 0.0614 E-score. Take ATACGCTC: the binding signal turned out to be 0.245 ± 0.0572 E-score.

CGAGGGGA: the binding signal amounted to 0.164 ± 0.0583 E-score. As for AAGGTGAT, the figure is 0.1945 ± 0.00188 E-score; as for GCAGGATA, 0.329 ± 0.0306 E-score; as for AATATTAA, 0.187 ± 0.0103 E-score. For the sequence GATCAACA, the binding signal amounted to 0.281 ± 0.0353 E-score. On to GATGATAC, for which the binding signal was found to be 0.484 ± 0.00743 E-score.

Take TACGGATA: the binding signal stood at 0.401 ± 0.0137 E-score.

Take GATCAGCA: the binding signal was found to be 0.235 ± 0.00865 E-score.

Consider AAAATACC, for which the binding signal was 0.181 ± 0.0716 E-score. Under CATGGTGA stands 0.225 ± 0.035 E-score. Turning to ATCGATCA, the binding signal worked out at 0.17 ± 0.0323 E-score. As for ATCAAGAT, the figure is 0.209 ± 0.0291 E-score. Regarding GCTTAATA, the binding signal was 0.169 ± 0.0471 E-score.

On to ATATCTTC, for which the binding signal turned out to be 0.365 ± 0.0612 E-score. Under GCTAGATA stands 0.255 ± 0.0399 E-score; under CCAAGATC, 0.22 ± 0.0354 E-score; under CAATACGG, 0.178 ± 0.00369 E-score. As for TCGGATCA, the figure is 0.4385 ± 0.00286 E-score; as for ATATCAGA, 0.408 ± 0.0495 E-score; as for CTTATACC, 0.275 ± 0.0521 E-score.

As to GATTAGAA, the binding signal is 0.184 ± 0.0514 E-score. Under GGATAAAA stands 0.166 ± 0.106 E-score; under TACTCGAA, 0.152 ± 0.00667 E-score; under ACTACGAT, 0.1669 ± 0.00123 E-score. As for GATCCTAA, the figure is 0.262 ± 0.00612 E-score; as for TATACCGA, 0.339 ± 0.026 E-score; as for GGGGTCAA, 0.151 ± 0.00175 E-score. Turning to ATTGGATC, the binding signal is 0.365 ± 0.0365 E-score.

With ATCTCAAT, the binding signal turned out to be 0.183 ± 0.0808 E-score. As for GGTATTAC, the figure is 0.385 ± 0.0216 E-score. For the sequence AAGATACT, the binding signal is 0.295 ± 0.0825 E-score.

As to GATCGGGC, the binding signal stood at 0.296 ± 0.015 E-score. As for CGGAGATC, the figure is 0.322 ± 0.00475 E-score; as for GATCACCC, 0.407 ± 0.0371 E-score; as for AAACACCC, 0.253 ± 0.0462 E-score. On to ATATCCAC, for which the binding signal worked out at 0.395 ± 0.0197 E-score. As for AGGGGGTG, the binding signal came out at 0.186 ± 0.0209 E-score. Under ATGGATCA stands 0.383 ± 0.00801 E-score; under ATCCGGCC, 0.316 ± 0.022 E-score; under TGGCATAA, 0.177 ± 0.0236 E-score. Under AAGGATCG stands 0.349 ± 0.00351 E-score; under AATGATCG, 0.152 ± 0.117 E-score; under AGACACCA, 0.329 ± 0.0244 E-score. Under AGATAGTA stands 0.24 ± 0.0305 E-score; under ACCGGAGA, 0.201 ± 0.00786 E-score. In the case of AGGTATAG, the binding signal worked out at 0.262 ± 0.0777 E-score. Under CAGTGATC stands 0.382 ± 0.0157 E-score; under CAGTATGA, 0.151 ± 0.0873 E-score. As for GATGGGTA, the figure is 0.223 ± 0.0133 E-score.

As for ATAGCCTG, the binding signal came to 0.205 ± 0.031 E-score. As for GCTGATAC, the binding signal was determined as 0.459 ± 0.00926 E-score. As to AAGATCCT, the binding signal was determined as 0.326 ± 0.0346 E-score. Under GCATATCC stands 0.391 ± 0.00731 E-score; under GGTATAGA, 0.3008 ± 0.001 E-score. For CATACACG, the binding signal was 0.157 ± 0.0344 E-score. Under ATGGATAA stands 0.212 ± 0.00686 E-score; under ATCGGTTG, 0.238 ± 0.008 E-score; under ATATAAGG, 0.189 ± 0.0368 E-score. Under ATAAGCAG stands 0.173 ± 0.00802 E-score; under GGGATCGA, 0.385 ± 0.0533 E-score; under GATACTCA, 0.429 ± 0.0251 E-score. On to GAGGGGTA, for which the binding signal came to 0.257 ± 0.0214 E-score. As for AATGGTGT, the figure is 0.287 ± 0.00727 E-score. For the sequence CAGTGTCA, the binding signal turned out to be 0.249 ± 0.0216 E-score. For TACGTATA, the binding signal amounted to 0.272 ± 0.0445 E-score. On to TATCCCAA, for which the binding signal was 0.329 ± 0.0116 E-score.
